D1 ag = agonists of human D1 dopamine receptor. AID 504660. activation, % at 2 µM. HEK293 T-REx D1 cells, calcium flux, agonist mode. actives 1% (n = 360,000); further: 0% is about no effect
Target sequence (P21728 whole entry, looked up): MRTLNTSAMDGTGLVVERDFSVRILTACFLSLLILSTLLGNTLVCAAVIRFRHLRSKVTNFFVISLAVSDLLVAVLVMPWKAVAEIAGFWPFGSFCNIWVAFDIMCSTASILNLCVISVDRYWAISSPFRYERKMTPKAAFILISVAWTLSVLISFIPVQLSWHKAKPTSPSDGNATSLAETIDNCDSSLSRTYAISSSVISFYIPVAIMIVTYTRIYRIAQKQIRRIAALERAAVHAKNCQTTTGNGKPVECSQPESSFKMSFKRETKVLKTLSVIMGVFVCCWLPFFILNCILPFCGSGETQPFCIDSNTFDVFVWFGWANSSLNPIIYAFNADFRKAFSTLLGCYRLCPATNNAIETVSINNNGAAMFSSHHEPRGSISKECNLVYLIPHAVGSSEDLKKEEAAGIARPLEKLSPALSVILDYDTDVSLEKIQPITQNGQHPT
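Agonism was scored from calcium flux recorded over 180 s (1 read/s) after pintool compound addition, following a 10-cycle baseline. Cells were inducible force-coupled HEK293 TREx D1, plated overnight at 30 C and loaded with no-wash calcium dye.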
TRHR PAM = TRH receptor (human) allosteric enhancement. actives 0.66% (n = 360,000). AID 493056. enhancement, % at 2 µM. TRHR cells, fluo-8 calcium fluorescence, EC20 TRH enhancement; in the data active means enhancement above about 30%; further: 0% is about no effect
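TRHR-expressing cells loaded with fluo-8 calcium dye were read kinetically (ex 480/em 530) during compound addition, then stimulated with an EC20 of TRH (10 nM final). Enhancement of the Gq-mediated intracellular calcium response was scored.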
D1 potentiator = human D1 dopamine receptor positive modulation. P21728. HEK293 TREx D1 cells, calcium flux, dopamine EC20 potentiation. potentiation, % at 10 µM. actives 0.036% (n = 360,000); in the data active means potentiation above about 30%; further: 0% is about no effect
TRHR ag = agonists of human TRH receptor | P34981 | TRHR cells, calcium flux fluo-8, FDSS agonist mode | activation, % at 2 µM | actives 0.18% (n = 360,000); further: 0% is about no effect
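TRHR-expressing cells loaded with fluo-8 calcium dye; 23 nL library compound pin-transferred, kinetic FDSS fluorescence (Ex 480/Em 530) recorded about 180 s for agonist-induced calcium release, before a 10 nM TRH EC20 addition for potentiator mode.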
D1 antag = blocks dopamine activation of the human D1 receptor; activity change, negative = inhibition, % at 10 µM; actives 3.2% (n = 360,000); HEK293 TREx D1 cells, calcium flux, dopamine EC80; hits give low values; in the data active means activity change below about -30%; further: on the % scale 0 is the no-effect control and ±100 the full control effect
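After overnight tetracycline induction at 30 C, force-coupled D1 HEK293 cells took up a no-wash calcium dye at room temperature. Compounds were added and monitored 180 s, and the response to EC80 dopamine was then recorded.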
Active calls of the source: *; . = no result given; ! = not active in a repeat. In the library only some 4.6% were active in any assay of this set; here they are far more common. Unless noted, no stated cut-off is given here; in the data, active means activation above about 30%; inactive means the rest.

SMILES	D1 ag	TRHR PAM	D1 potentiator	TRHR ag	D1 antag
O=C(Nc1ccccc1C(=O)OCc1cc(=O)n2ccsc2n1)c1ccc(Cl)cc1	-2	-6	0	1	3
COc1ccc(-n2nnc3c(SCC(=O)OCc4ccccc4)ncnc32)cc1	5	31*	-9	0	-4
Cc1c(O)c(S(=O)c2ccccc2)c(=O)n(-c2ccccc2)c1-c1ccccc1 (stereo not given)	4	32*	-2	1	1
Cc1cccc(C)c1NC(=O)N1C2CCC1CC(O)(c1cccnc1)C2 (stereo not given)	2	9	5	0	-2
CCc1cccc(NC(=O)Cn2c(=O)n(CCCCCC(=O)NCc3ccc(F)cc3)c(=O)c3sccc32)c1	4	-21	-1	1	-10
CCC(=NCCc1c(C)[nH]c2ccc(OC(F)(F)F)cc12)C1=C(O)CC(c2ccccc2)CC1=O (stereo not given)	5	1	-3	0	-12
COc1cccc(-c2nnc(SCC(=O)NC3CCCCC3)o2)c1	0	-5	-3	-2	-1
Cc1ccc(NC(=O)c2oc3ccc(S(=O)(=O)N4CCC5(CC4)OCCO5)cc3c2C)c(C)c1	-1	-3	2	1	-6
N=c1c2c(-c3ccccc3)c(-c3ccccc3)n(Cc3ccco3)c2ncn1CCCO	45*	5	2	-1	0
Cc1cccc(C(=O)Nc2ccc(N3CCC(N4CCCCC4)CC3)c(C(=O)O)c2)c1	0	-1	-3	0	-12
CN(C(=O)CC1C(=O)NCCN1Cc1ccc(F)cc1)C1CCOCC1 (stereo not given)	4	3	-3	1	-16
Cc1cccc(N(CC(=O)NCCSc2nc3ccccc3s2)S(=O)(=O)c2ccccc2)c1	1	8	0	0	5
CCN(CC)c1ccc(/C=C(\C#N)C(N)=O)cc1	14	3	-2	5	8
Cc1ccc(NC2=C(Cl)C(=O)OC2OC(=O)c2ccco2)cc1C (stereo not given)	8	-4	-8	0	-30*
CC/C(=C(\c1ccccc1)c1ccc(OCCN(C)C)cc1)c1ccccc1	87*!	-2	-5	-1	32
Cc1ccc(NC(=O)Nc2ccc3c(c2)N(C)C(=O)CS3)cc1C	20	11	.	-1	-44*
CCCn1nc2cc(C(=O)NCCc3cccs3)ccc2c1OCC	1	-23	-12	-1	-83*
COc1ccc(OCCC(=O)OCC(=O)Nc2cccc(S(=O)(=O)N3CCOCC3)c2)cc1	5	0	-3	0	-18
CCO[C@H]1OC(C(N)=O)=C[C@@H](C)[C@@H]1CCCO	-5	33*	-2	1	-15
CC(C)(C)c1ccc(C(=O)NC2(C(F)(F)F)NC(=O)N(CCc3ccccc3)C2=O)cc1 (stereo not given)	17	0	-6	-1	-3
CN1CCN(CCOC2Cc3ccccc3Sc3ccc(Cl)cc32)CC1 (stereo not given)	29	0	-21	1	-66*
COc1cc(CN(C(=O)c2oc3ccccc3c2C)C2CCS(=O)(=O)C2)cc(OC)c1OC (stereo not given)	7	2	1	0	-5
CCC(=O)c1ccc(OCC(O)CNCCc2ccc(Cl)cc2)cc1 (stereo not given)	62*	15	-6	6	-15
Cc1ccc(C)c(OCC(=O)Nc2ccc3c(c2)OCO3)c1	7	11	-6	0	1
CCN(c1ccc(OC)cc1)S(=O)(=O)c1ccc(-c2ccc(=O)[nH]n2)o1	8	1	5	2	-41*
SMILES	D1 ag	TRHR PAM	D1 potentiator	TRHR ag	D1 antag
CCOC(=O)C1=C(COC(=O)/C=C/c2cc(OC)c(OC)c(OC)c2)NC(=O)NC1C (stereo not given)	1	0	-5	0	-39*
Clc1ccc(-c2nc3ccccn3c2Nc2ccc3c(c2)OCCO3)s1	0	-12	-1	0	6
CCOc1ccc(Cl)cc1S(=O)(=O)n1nnc2ccccc21	3	-3	-3	0	-39*
O=[N+]([O-])c1ccc(NCc2ccccc2)nc1	4	-1	-11	-1	-35*
Cc1cccc(NC(=O)Cn2nnc(-c3nc(-c4ccncc4)no3)c2N)c1	1	3	2	1	9
Cc1cccc(C(=O)NNC(=O)c2ccc(Br)cc2)c1	2	5	1	0	-5
c1ccc(-c2cc(-c3nn4c(-c5ccco5)nnc4s3)c3ccccc3n2)cc1	4	-6	-6	-2	26
CCOC(=O)c1nn(-c2ccc(F)cc2)c(=O)c2c(N)scc12	59*	9	-4	0	-51*
COC(=O)c1c(NC(=O)c2cc3ccccc3c(=O)o2)sc2c1CCCC2	0	9	-3	-1	-5
COc1cc(/C=C2\SC(=Nc3ccccc3)N(Cc3ccco3)C2=O)ccc1OC(C)C(=O)O (stereo not given)	2	-6	-4	1	-13
COc1ccc(NC(=O)Cn2c(=O)n(Cc3ccco3)c(=O)c3sc4ccccc4c32)cc1Cl	3	6	0	1	4
CCOc1ccc(S(=O)(=O)Nc2cccc(C(=O)NCC(c3ccccc3)N(C)C)c2)cc1 (stereo not given)	35*	-3	2	4	8
CCC(CC)C(=O)Nc1ccc(OCc2cc(=O)n3ccc(C)cc3n2)cc1	0	-4	-3	0	-5
Cc1cccc(C)c1OCCn1nnc2ccccc21	8	9	-2	0	-42*
Cc1cc(OCCSc2nnc(-c3cccs3)n2C)ccc1Cl	35*	6	-13	0	-20
O=C(N/N=C/c1cn(CCOc2ccccc2)c2ccccc12)c1ccncc1	3	0	-5	0	-34*
CC(NC(=S)Nc1cccc(C(F)(F)F)c1)C(C)(C)C (stereo not given)	18	-3	-9	0	-35*
O=C(Nc1c2c(nn1-c1cccc(Cl)c1)CS(=O)C2)c1ccc2c(c1)OCO2 (stereo not given)	3	-12	-3	1	-36*
COc1ccc(CCNC(=O)CN2C(=O)COc3ccc(S(=O)(=O)N4CCCC4)cc32)c(OC)c1	4	4	0	-1	-86*!
Cc1ccc(C(=O)Nc2c(C)nc3ccccn3c2=O)cc1C	-1	-4	-1	0	-8

Screening results (PubChem BioAssay)
